D2 ag-1: Beta-Arrestin HTS for Positive Allosteric Modulators of the Human D2 Dopamine Receptor: Agonists; activation, % (test concentration not listed); AID 624465, 2012; DiscoveRx PathHunter D2 beta-arrestin, luminescence, 90 min; 100% = 57 uM dopamine signal; actives 0.084% (n = 360,000); in the data active means activation above about 40%; inconclusive means between about 15% and that limit
Target sequence (P14416 whole entry, looked up): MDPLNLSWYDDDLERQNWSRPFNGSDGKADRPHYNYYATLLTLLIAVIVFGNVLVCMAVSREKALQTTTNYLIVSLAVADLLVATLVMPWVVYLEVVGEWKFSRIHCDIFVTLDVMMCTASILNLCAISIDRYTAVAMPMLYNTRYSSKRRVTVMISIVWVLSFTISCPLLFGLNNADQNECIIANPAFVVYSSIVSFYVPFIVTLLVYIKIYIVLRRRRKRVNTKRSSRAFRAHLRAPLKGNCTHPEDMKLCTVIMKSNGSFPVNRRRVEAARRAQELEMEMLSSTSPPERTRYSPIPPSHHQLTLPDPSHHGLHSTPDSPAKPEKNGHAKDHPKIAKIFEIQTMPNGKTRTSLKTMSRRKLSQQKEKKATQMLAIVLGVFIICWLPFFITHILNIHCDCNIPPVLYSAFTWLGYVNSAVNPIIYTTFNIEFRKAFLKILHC
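Agonist mode: compounds alone added to overnight-plated D2 PathHunter cells for 90 min at 37 C, with 57 uM final dopamine (EC100) defining full response. Beta-arrestin recruitment detected by chemiluminescent reagent, read after 1 h at ambient temperature.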
D2 PAM-1: Beta-Arrestin HTS for Positive Allosteric Modulators of the Human D2 Dopamine Receptor: Potentiators; D(2) dopamine receptor (Homo sapiens), P14416; DiscoveRx D2 beta-arrestin cells, luminescence, 90 min; 100% = 57 uM dopamine signal; potentiation, % (test concentration not listed); actives 0.23% (n = 360,000); in the data active means potentiation above about 50%; inconclusive means mostly about 30% to 49%
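PathHunter D2 cells, attached overnight at 37 deg C, received compound in DMSO plus dopamine at EC20 (50 nM final) for 90 min at 37 deg C. Beta-arrestin recruitment was read as luminescence after 1 h with detection reagent at ambient temperature.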
D2 antag: HTS Assay for Allosteric Antagonists of the Human D2 Dopamine Receptor: Primary Screen for Antagonists; inhibition, % at 10 µM; actives 2% (n = 340,000); D(2) dopamine receptor (Homo sapiens), P14416; AID 485344, 2010; HEK293 TREx D2 cells, calcium flux, dopamine EC80; in the data active means inhibition above about 30%; inactive means below that, where a call was filed; further: 0% is about no effect
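Compounds are added to dye-loaded, induced HEK293 T-REx cells coupled to calcium release via D2; after a 3 min kinetic read an EC80 dopamine stimulus is given and fluorescence is recorded for 3 more min.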
D2 PAM-2: HTS Assay for Positive Allosteric Modulators of the Human D2 Dopamine Receptor: Primary Screen for Potentiators; AID 485347, 2010; actives 0.34% (n = 340,000); potentiation, % at 10 µM; HEK293 T-REx D2, calcium flux, EC20 dopamine potentiation;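 active means potentiation over 3 SD above the plate norm, cut at about 30% in these data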; further: 0% is about no effect
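Potentiation of an EC20 dopamine calcium response measured kinetically over 180 s, after a preceding 180 s compound-only read flagging agonists. Cells: inducible Hek293 Trex D2 line, 4000/well, cultured overnight at 30 C before dye loading.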
D2 ag-2: HTS Assay for Allosteric Agonists of the Human D2 Dopamine Receptor: Primary Screen for Agonists. D(2) dopamine receptor (Homo sapiens), P14416. HEK293 T-REx D2 cells, calcium flux agonist mode. activation, % at 2 µM. actives 0.53% (n = 340,000);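 active means activation over 3 SD above normal in the single-dose calcium agonist read, cut at about 30% in these data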; further: 0% is about no effect
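Agonism scored from kinetic calcium signal (1 read/sec, 180 s) following compound pin transfer, after a 10 s baseline. Cells: HEK293 Trex line expressing inducible D2 receptor coupled to calcium, dye-loaded after overnight culture at 30 C.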
Numbers without * were called inactive. Shown are actives, neighbours in structure and some others; about 2.4% of the full set was active somewhere.

Results for CCOC(=O)N1CCN(C2OC(=O)c3ccccc32)CC1 (configuration not stated) ?
D2 ag-1: 0; D2 PAM-1: -13; D2 antag: -3; D2 PAM-2: 14; D2 ag-2: 1

How did C/C(=N/NC(=O)c1ccncc1)c1c[nH]c2ccccc12 do in these assays?
D2 ag-1: 0; D2 PAM-1: -16; D2 antag: 48*; D2 PAM-2: 10; D2 ag-2: -2

How did CN(C)c1nc2n(c(=O)n1)CCS2 do in these assays?
D2 ag-1: 0; D2 PAM-1: 1; D2 antag: 0; D2 PAM-2: 16; D2 ag-2: 0

What do the screens show for `COc1ccc(C(=O)COc2nc(C)cc(C)c2C#N)cc1`?
D2 ag-1: -4; D2 PAM-1: -4; D2 antag: 35*; D2 PAM-2: 0; D2 ag-2: 0

How did CSc1ccccc1CNc1nc(NCC2CC2)nc2ccsc12 do in these assays?
D2 ag-1: 5; D2 PAM-1: -21

How did Cc1ccc2[nH]c3c(c2c1)CCN(C)C3 do in these assays?
D2 ag-1: -5; D2 PAM-1: -5; D2 antag: 34*; D2 PAM-2: -16; D2 ag-2: 1

Results for CN(Cc1ccco1)C(=O)c1ccc2c(c1)N(Cc1ccccc1F)C(=O)c1ccccc1S2 ?
D2 PAM-2: 5; D2 ag-2: -1

How did COC(=O)c1ccc(C(c2c(N)n(CC(C)C)c(=O)[nH]c2=O)N2CCN(c3ccccc3)CC2)cc1 (configuration not stated) do in these assays?
D2 ag-1: 1; D2 PAM-1: -3

What do the screens show for `CCOc1cccc(N2CCN(CCNC(=O)Nc3ccc(C)cc3)CC2)c1C`?
D2 ag-1: -4; D2 PAM-1: -2; D2 antag: 44*; D2 PAM-2: -19; D2 ag-2: 3

Results for COc1ccc(-n2nc(C(=O)N(C)C)nc2-c2ccccc2)cc1 ?
D2 ag-1: 9; D2 PAM-1: 0; D2 antag: 31*; D2 PAM-2: 9; D2 ag-2: 0

What do the screens show for `COc1cc(/C=C2\SC(=S)N(C(C(=O)O)c3ccccc3)C2=O)ccc1O` (configuration not stated)?
D2 ag-1: -10; D2 PAM-1: -20; D2 antag: 1; D2 PAM-2: 0; D2 ag-2: 33*

Results for CC(C)c1ccc(NC(=O)CSc2nc(=O)n(Cc3ccccn3)c3c2CCC3)cc1 ?
D2 PAM-2: 15; D2 ag-2: -4

What do the screens show for `Nc1c(N(CCC2=CCCCC2)C(=O)CCCOc2ccccc2)c(=O)[nH]c(=O)n1Cc1ccccc1`?
D2 ag-1: 2; D2 PAM-1: 5; D2 antag: 33*; D2 PAM-2: 7; D2 ag-2: 1

What do the screens show for `NC(=O)C1(N2CCCCC2)CCN(Cc2ccc(Br)cc2)CC1`?
D2 ag-1: -2; D2 PAM-1: -18; D2 antag: 37*; D2 PAM-2: -25; D2 ag-2: 0

Results for O=C(NCC(c1ccco1)N1CCCC1)c1cc2ccccc2s1 (configuration not stated) ?
D2 ag-1: 7; D2 PAM-1: -3; D2 antag: 35*; D2 PAM-2: -22; D2 ag-2: 0

How did Cc1nc2c(-c3ccccc3)c(C)[nH]n2c(=O)c1Cc1ccccc1 do in these assays?
D2 ag-1: 5; D2 PAM-1: -13; D2 antag: 43*; D2 PAM-2: -19; D2 ag-2: 0

What do the screens show for `O=C(Nc1ccccc1)/C(=C/c1ccccc1)NC(=O)c1ccco1`?
D2 ag-1: 4; D2 PAM-1: 14; D2 antag: 30*; D2 PAM-2: 3; D2 ag-2: 1

What do the screens show for `CC(C)CCn1c(O)c(N=NC(=O)c2ccco2)c2ccccc21`?
D2 ag-1: -3; D2 PAM-1: -7; D2 antag: 31*; D2 PAM-2: -2; D2 ag-2: 3

What do the screens show for `COC(=O)c1ccc(OC(=O)CN2C(=O)c3ccccc3C2=O)cc1`?
D2 ag-1: 3; D2 PAM-1: 75*; D2 antag: -10; D2 PAM-2: -4; D2 ag-2: 0

How did COc1ccc(CCN2C(=O)CN=C2Nc2ccc(F)cc2)cc1OC do in these assays?
D2 ag-1: -3; D2 PAM-1: -4; D2 antag: 6; D2 PAM-2: -2; D2 ag-2: -1

Results for COc1ccc(C2C(O)C(c3c[nH]c4ccccc34)=NN2C(=O)CCl)cc1 (configuration not stated) ?
D2 ag-1: -4; D2 PAM-1: 6; D2 antag: 32*; D2 PAM-2: -4; D2 ag-2: 0

What do the screens show for `CCCc1cc(=O)[nH]c(SCC(=O)NC2CCCCCCC2)n1`?
D2 ag-1: -1; D2 PAM-1: -5

How did Oc1ccc(-c2nccc(-c3ccc(Cl)cc3Cl)n2)cc1 do in these assays?
D2 ag-1: 0; D2 PAM-1: -3; D2 antag: 6; D2 PAM-2: 95*; D2 ag-2: -1

Results for O=C(Nc1cccc(C(F)(F)F)c1)c1ccc(Cn2cc(Br)cn2)o1 ?
D2 ag-1: -3; D2 PAM-1: -30; D2 antag: 35*; D2 PAM-2: -17; D2 ag-2: 2

Results for OC(Cc1cccc(Br)c1)c1ncc(-c2cccc(C(F)(F)F)c2)[nH]1 (configuration not stated) ?
D2 ag-1: 4; D2 PAM-1: -3

How did COCCNC(=O)CN1C(=O)COc2ccc(Cl)cc21 do in these assays?
D2 ag-1: -1; D2 PAM-1: -6; D2 antag: 35*; D2 PAM-2: -8; D2 ag-2: 1

How did Cc1nc2c(c(C)c1CCC(=O)N1CCN(c3ccccc3)CC1)c(=O)n(C)c(=O)n2C do in these assays?
D2 PAM-2: -2; D2 ag-2: 6

How did Cc1cc(=O)[nH]c(Nc2c(C)n(C)n(-c3ccccc3)c2=O)n1 do in these assays?
D2 ag-1: -2; D2 PAM-1: 3; D2 antag: 23; D2 PAM-2: -5; D2 ag-2: 1

How did CC(C)C[C@H](NC(=O)N1CCN(c2ccccc2)CC1)C(=O)O do in these assays?
D2 ag-1: 2; D2 PAM-1: 0

What do the screens show for `COc1cc([N+](=O)[O-])ccc1NC(=O)CCN1C(=O)C2C3CCC(C3)C2C1=O` (configuration not stated)?
D2 ag-1: 4; D2 PAM-1: -21

Compound activity (PubChem BioAssay)
